From PubChem BioAssay (NCI) come the findings set out here.

The structures appear in SMILES notation. Compounds without any hit were thinned out: in the full panel of roughly 79,000, 15% have a hit. Values without a mark were called inactive. Calls of active or inactive are those of the source. Rule as the data show it: active = growth inhibition above about 70%; inactive = the rest.

Assay [1] in a line: NCI Yeast Anticancer Drug Screen. Data for the rad50 strain (AID 155).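 Also: 0% = growth of vehicle-only cultures of the same strain.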 The conditions noted are these: S. cerevisiae rad50 strain growth inhibition, active compounds read high. Put shortly:
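Vehicle-treated cultures provide the reference for the growth inhibition reported for compound-exposed, repair-deficient yeast.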

Assay [2] is described as follows: NCI Yeast Anticancer Drug Screen. Data for the mec2-1 strain (AID 157). The conditions noted are these: S. cerevisiae mec2-1 strain, active compounds read high. Put shortly:
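Using mec2-1 yeast: add compound, measure growth, express inhibition versus vehicle-treated cultures.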

Assay [3] can be described thus: NCI Yeast Anticancer Drug Screen. Data for the sgs1 mgt1 strain (AID 161).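 Also: 0% = growth of cultures given vehicle only.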 The note with it: S. cerevisiae sgs1 mgt1 strain, active compounds read high. Put shortly:
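Percent growth inhibition was derived by comparing compound-exposed mutant yeast with vehicle-exposed cultures. The strain carries alterations in DNA damage repair.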

A short description of assay [4]: NCI Yeast Anticancer Drug Screen. Data for the cln2 rad14 strain (AID 165).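 Also: 0% = growth equal to vehicle treated cultures.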 The conditions noted are these: S. cerevisiae cln2 rad14 strain, active compounds read high. The method, boiled down: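 Yeast strain cln2 rad14, bearing defects in cell cycle control and DNA repair, serves as the test system; values reflect growth inhibition compared with vehicle.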
Assay [5] is described as follows: NCI Yeast Anticancer Drug Screen. Data for the bub3 strain (AID 167). The conditions noted are these: S. cerevisiae bub3 mutant strain, active compounds read high. The method, boiled down:
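Mutant yeast screening strain plus compound; vehicle-treated cultures serve as the 0% inhibition reference.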

The nature of assay [6]: NCI Yeast Anticancer Drug Screen. Data for the mlh1 rad18 strain (AID 175). The note with it: S. cerevisiae mlh1 rad18 strain growth inhibition, active compounds read high. Put shortly:
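Steps: expose repair-defective yeast to compound; measure growth; express inhibition against vehicle-treated controls.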

The mark [7] stands for this setting: at 5.0 µM (retest, dose inferred, filed as 0.5).
Setting [8] is: at 50.0 µM (retest, dose inferred, filed as 5.0).

Take `O=[N+]([O-])c1cccc(C=Nc2ccccc2O)c1`: the growth inhibition in assay [1] (setting [7]) is 22%; in assay [1] (setting [8]), 34%; in assay [1] (at 50.0 µM), 63.1%; in assay [2] (setting [7]), 12%; in assay [2] (setting [8]) it was 31%; in assay [2] (at 50.0 µM) it was 41.8%. In addition, the growth inhibition in assay [3] (setting [7]) is 13%; in assay [3] (setting [8]), 35%; in assay [3] (at 50.0 µM), 52.7%; in assay [4] (setting [7]), -4%; in assay [4] (setting [8]) it was 7%; in assay [4] (at 50.0 µM), 17.6%. Moreover, the growth inhibition in assay [5] (setting [7]) was 23%; in assay [5] (setting [8]), 82% (active); in assay [5] (at 50.0 µM) it was 76% (active); in assay [6] (setting [7]), 24%; in assay [6] (setting [8]) it was 48%; in assay [6] (at 50.0 µM) it was 70.8% (active).

Consider `CCOC(=O)C(=Cc1ccc(C(=O)OC)cc1)C(=O)OCC`, for which the growth inhibition is 10% in assay [1] (setting [7]); 58% in assay [1] (setting [8]); 82.2% (active) in assay [1] (at 50.0 µM); 11% in assay [2] (setting [7]); 86% (active) in assay [2] (setting [8]); 75.2% (active) in assay [2] (at 50.0 µM). Besides, the growth inhibition in assay [3] (setting [7]) was -2%; in assay [3] (setting [8]) it was 63%; in assay [3] (at 50.0 µM), 75.3% (active); in assay [4] (setting [7]) it was 38%; in assay [4] (setting [8]), 80% (active); in assay [4] (at 50.0 µM) it was 69.5%. For the same molecule, the growth inhibition is 12% in assay [5] (setting [7]); 93% (active) in assay [5] (setting [8]); 77.2% (active) in assay [5] (at 50.0 µM); 14% in assay [6] (setting [7]); 88% (active) in assay [6] (setting [8]); 62.8% in assay [6] (at 50.0 µM).

Regarding `COC1(OC)C2(Cl)C(Cl)=C(Cl)C1(Cl)C1C2C2CC1(C(=O)O)c1ccccc12` (stereo not drawn), the growth inhibition in assay [1] (setting [7]) was 29%; in assay [1] (setting [8]), 29%; in assay [1] (at 50.0 µM), 92% (active); in assay [2] (setting [7]), 23%; in assay [2] (setting [8]), 23%; in assay [2] (at 50.0 µM) it was 93.4% (active). Also, the growth inhibition in assay [3] (setting [7]) was 17%; in assay [3] (setting [8]), 17%; in assay [3] (at 50.0 µM), 93% (active); in assay [4] (setting [7]) it was 26%; in assay [4] (setting [8]), 26%; in assay [4] (at 50.0 µM), 91.5% (active). In addition, the growth inhibition was 26% in assay [5] (setting [7]); 26% in assay [5] (setting [8]); 90.8% (active) in assay [5] (at 50.0 µM); 41% in assay [6] (setting [7]); 41% in assay [6] (setting [8]); 90.5% (active) in assay [6] (at 50.0 µM).

Take `NC(=S)n1nc(-c2ccccc2)c(N=Nc2ccccc2Cl)c1-c1ccccc1`: the growth inhibition in assay [1] (setting [7]) was 3%; in assay [1] (setting [8]), 84% (active); in assay [1] (at 50.0 µM), 94.8% (active); in assay [2] (setting [7]), 0%; in assay [2] (setting [8]), 58%; in assay [2] (at 50.0 µM), 55.5%. Moreover, the growth inhibition is 1% in assay [3] (setting [7]); 83% (active) in assay [3] (setting [8]); 72.9% (active) in assay [3] (at 50.0 µM); 21% in assay [4] (setting [7]); 92% (active) in assay [4] (setting [8]); 73.9% (active) in assay [4] (at 50.0 µM). For the same molecule, the growth inhibition in assay [5] (setting [7]) was 16%; in assay [5] (setting [8]) it was 92% (active); in assay [5] (at 50.0 µM) it was 93.7% (active); in assay [6] (setting [7]), 2%; in assay [6] (setting [8]), 71% (active); in assay [6] (at 50.0 µM) it was 90.6% (active).

As to `COc1ccc2c(c1)S(=O)(=O)C(c1ccccc1)=CC2=O`, the growth inhibition in assay [1] (setting [7]) is 81% (active); in assay [1] (setting [8]) it was 99% (active); in assay [1] (at 50.0 µM) it was 99.5% (active); in assay [2] (setting [7]) it was 87% (active); in assay [2] (setting [8]), 99% (active); in assay [2] (at 50.0 µM) it was 99.5% (active). Also, the growth inhibition in assay [3] (setting [7]) is 91% (active); in assay [3] (setting [8]), 99% (active); in assay [3] (at 50.0 µM), 99.2% (active); in assay [4] (setting [7]), 66%; in assay [4] (setting [8]), 99% (active); in assay [4] (at 50.0 µM), 97.5% (active). In addition, the growth inhibition in assay [5] (setting [7]) is 87% (active); in assay [5] (setting [8]) it was 98% (active); in assay [5] (at 50.0 µM), 99.5% (active); in assay [6] (setting [7]), 95% (active); in assay [6] (setting [8]), 98% (active); in assay [6] (at 50.0 µM), 99% (active).

As for `O=C(CSc1cc[o+]cc1)c1cccc([N+](=O)[O-])c1`, the growth inhibition was 0% in assay [1] (setting [7]); 49% in assay [1] (setting [8]); 65.8% in assay [1] (at 50.0 µM); 2% in assay [2] (setting [7]); 87% (active) in assay [2] (setting [8]); 81.8% (active) in assay [2] (at 50.0 µM). For the same molecule, the growth inhibition in assay [3] (setting [7]) was 4%; in assay [3] (setting [8]) it was 86% (active); in assay [3] (at 50.0 µM), 68%; in assay [4] (setting [7]), -5%; in assay [4] (setting [8]), 53%; in assay [4] (at 50.0 µM) it was 78.5% (active). Further, the growth inhibition in assay [5] (setting [7]) is 4%; in assay [5] (setting [8]), 92% (active); in assay [5] (at 50.0 µM) it was 97.1% (active); in assay [6] (setting [7]), -3%; in assay [6] (setting [8]), 85% (active); in assay [6] (at 50.0 µM), 93.5% (active).

On to `N#CC1Sc2ccccc2N1C(=O)Oc1ccccc1` (stereo not drawn), for which the growth inhibition was 3% in assay [1] (setting [7]); 98% (active) in assay [1] (setting [8]); 98.8% (active) in assay [1] (at 50.0 µM); 0% in assay [2] (setting [7]); 98% (active) in assay [2] (setting [8]); 98.7% (active) in assay [2] (at 50.0 µM). Moreover, the growth inhibition in assay [3] (setting [7]) was 5%; in assay [3] (setting [8]), 98% (active); in assay [3] (at 50.0 µM), 98.8% (active); in assay [4] (setting [7]), 3%; in assay [4] (setting [8]) it was 97% (active); in assay [4] (at 50.0 µM) it was 98.2% (active). The growth inhibition is 15% in assay [5] (setting [7]); 98% (active) in assay [5] (setting [8]); 99.1% (active) in assay [5] (at 50.0 µM); 5% in assay [6] (setting [7]); 98% (active) in assay [6] (setting [8]); 98.8% (active) in assay [6] (at 50.0 µM).

As to `CC1=C(C(=O)Nc2ccc(Cl)c(Cl)c2)C(c2ccco2)C(C(=O)Nc2ccc(Cl)c(Cl)c2)=C(C)N1`, the growth inhibition in assay [1] (setting [7]) is 41%; in assay [1] (setting [8]), 41%; in assay [1] (at 50.0 µM), 88.7% (active); in assay [2] (setting [7]), 22%; in assay [2] (setting [8]), 22%; in assay [2] (at 50.0 µM) it was 87.7% (active). The growth inhibition in assay [3] (setting [7]) was -4%; in assay [3] (setting [8]), -4%; in assay [3] (at 50.0 µM), 89.3% (active); in assay [4] (setting [7]), 24%; in assay [4] (setting [8]), 24%; in assay [4] (at 50.0 µM) it was 88.2% (active). The growth inhibition is 10% in assay [5] (setting [7]); 10% in assay [5] (setting [8]); 89% (active) in assay [5] (at 50.0 µM); 36% in assay [6] (setting [7]); 36% in assay [6] (setting [8]); 87.6% (active) in assay [6] (at 50.0 µM).

As for `CC(=O)Nc1ccc(Nc2ccc(C(=C3C=CC(=[N+](C)CCC#N)C=C3)c3ccc(N(C)CCC#N)cc3)cc2)cc1`, the growth inhibition was 11% in assay [1] (setting [7]); 64% in assay [1] (setting [8]); 8.4% in assay [1] (at 50.0 µM); 13% in assay [2] (setting [7]); 77% (active) in assay [2] (setting [8]); 47.7% in assay [2] (at 50.0 µM). The growth inhibition in assay [3] (setting [7]) was 44%; in assay [3] (setting [8]) it was 83% (active); in assay [3] (at 50.0 µM), 58.4%; in assay [4] (setting [7]), 41%; in assay [4] (setting [8]) it was 83% (active); in assay [4] (at 50.0 µM) it was 55.5%. Moreover, the growth inhibition is 45% in assay [5] (setting [7]); 77% (active) in assay [5] (setting [8]); 59.5% in assay [5] (at 50.0 µM); 15% in assay [6] (setting [7]); 72% (active) in assay [6] (setting [8]); 45% in assay [6] (at 50.0 µM).

On to `CNc1ccc(F)cc1SSc1cc(F)ccc1NC`, for which the growth inhibition in assay [1] (setting [7]) is 97% (active); in assay [1] (setting [8]), 98% (active); in assay [1] (at 50.0 µM), 99% (active); in assay [2] (setting [7]), 94% (active); in assay [2] (setting [8]), 99% (active); in assay [2] (at 50.0 µM), 99.5% (active). Moreover, the growth inhibition was 95% (active) in assay [3] (setting [7]); 99% (active) in assay [3] (setting [8]); 99.4% (active) in assay [3] (at 50.0 µM); 10% in assay [4] (setting [7]); 99% (active) in assay [4] (setting [8]); 99% (active) in assay [4] (at 50.0 µM). Moreover, the growth inhibition is 38% in assay [5] (setting [7]); 99% (active) in assay [5] (setting [8]); 99.2% (active) in assay [5] (at 50.0 µM); 97% (active) in assay [6] (setting [7]); 99% (active) in assay [6] (setting [8]); 99.2% (active) in assay [6] (at 50.0 µM).

Take `CSC(SC)(C(=O)O)c1cc(C)no1`: the growth inhibition in assay [1] (setting [7]) was -7%; in assay [1] (setting [8]), -23%; in assay [1] (at 50.0 µM), 19.4%; in assay [2] (setting [7]), -17%; in assay [2] (setting [8]) it was -2%; in assay [2] (at 50.0 µM), 16.6%. Also, the growth inhibition was -17% in assay [3] (setting [7]); -15% in assay [3] (setting [8]); 2.55% in assay [3] (at 50.0 µM); -7% in assay [4] (setting [7]); 10% in assay [4] (setting [8]); 45.2% in assay [4] (at 50.0 µM). In addition, the growth inhibition is 14% in assay [5] (setting [7]); 7% in assay [5] (setting [8]); 5.2% in assay [5] (at 50.0 µM); -2% in assay [6] (setting [7]); -21% in assay [6] (setting [8]); 1.2% in assay [6] (at 50.0 µM).
